TIM10 inh: TIM10 yeast growth inhibition; inhibition, % at 10 µM; 1.4% of 330,000 active; S. cerevisiae TIM10 strain growth, BacTiter-Glo luminescence, 24 h;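 active means inhibition of 40% or more at the single tested concentration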;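 further: wild-type TIM10 isogenic control strain grown at permissive 25 °C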
tim10-1 inh: growth inhibitors of tim10-1 mutant yeast. inhibition, % at 20 µM. 2.2% of 330,000 active. AID 463190. S. cerevisiae tim10-1 ts strain growth, BacTiter-Glo, 24 h;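 active means inhibition of at least 40%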;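 further: mutant grown at 25 °C; 0% = DMSO wells with yeast and 100% = wells holding no yeast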
PfHsp90 set2: growth inhibition of yeast expressing Plasmodium Hsp90; S. cerevisiae expressing PfHsp90, BacTiter-Glo ATP, 48 h; yeast lacking PDR1 and PDR3 efflux regulators; inhibition, % at 9.4 µM; 0.32% of 310,000 active; AID 504621;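 active means every replicate shows inhibition above about 80%, whatever the replicate mean, limit read from the data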;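 further: 0% = DMSO neutral controls and 100% = 20 µM radicicol positive controls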
tim23-1 inh: growth inhibitors of tim23-1 mutant yeast. S. cerevisiae tim23-1 growth, BacTiter-Glo luminescence, 24 h. inhibition, % at 20 µM. 1.3% of 330,000 active;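 active means growth inhibition of the mutant yeast at or above 50%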;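 further: temperature-sensitive mutant grown at 25 °C; plate controls were DMSO-treated mutant yeast for no effect and medium wells lacking yeast for full effect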
NALP3 yeast inh: inhibitors of NALP3 inflammasome in yeast | Yeast reconstituted NLRP3/ASC/caspase-1, beta-gal luminescence, 24 h | inhibition, % at 10 µM | 0.39% of 330,000 active;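 active means inhibition of 50% or more; inactive means inhibition below 50%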;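 further: plate controls were induced DMSO wells for no effect and uninduced yeast grown without galactose for full effect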
SKKanGAS inh: blocks kanamycin growth of S. pyogenes SKKanGAS strain; 1.3% of 300,000 active; inhibition, % at 7.5 µM; BacTiter-Glo, 6 h; AID 1662;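 active means mean replicate score, as percent of positive control median, at least 50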;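 further: strain carries kanamycin resistance gene driven by streptokinase promoter and grows in 40 µg/ml kanamycin; loss of luminescence reflects streptokinase promoter inhibition or plain growth inhibition; 0% = median of DMSO wells and 100% = positive control at its reference dose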
tim23-1 confirm: confirmation of tim23-1 mutant yeast growth inhibitors | shares compounds with tim23-1 inh | S. cerevisiae tim23-1 growth, BacTiter-Glo luminescence, 24 h | inhibition, % at 20 µM | 83% of 4,400 active | AID 463218;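 active means inhibition above about 39% in either of two replicate wells at 20 µM, limit read from the data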;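 further: temperature-sensitive tim23-1 mutant grown at 25 °C; 0% = DMSO wells with yeast and 100% = medium wells without yeast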
Starred values were filed as active, the others as inactive; nt = no result given. Rows were chosen to be rich in hits. Some 4.6% of all compounds tested hit in one or more screens of this group.

SMILES	TIM10 inh	tim10-1 inh	PfHsp90 set2	tim23-1 inh	NALP3 yeast inh	SKKanGAS inh	tim23-1 confirm
CN1C(=O)[C@@H]2[C@H](C1=O)[C@@H]1C(=O)Nc3ccccc3C(=O)N1[C@@H]2c1ccc(Br)cc1	-6	6	-11	16	12	-4	nt
CC1(C)CC(=O)c2c(O)cc(OCC(=O)N3CCN(c4ccccc4)CC3)cc2O1	7	29	-3	30	13	8	nt
Cc1ccc(-c2ccc(/C=C3\C(=O)ON=C3c3ccccc3)o2)c([N+](=O)[O-])c1	33	7	49	70*	15	5	67*
CCOc1cccc(CNCc2ccc(C(=O)O)cc2)c1	-14	-10	-35	89*	8	-8	18
COc1cc(NC(=S)NC(=O)CCc2ccccc2)cc(OC)c1	39	25	2	51*	20	41	41*
O=C(Nc1nc2cc3c(cc2s1)OCCO3)C1CCCCC1	17	30	12	57*	32	nt	57*
COc1ccc(C(=O)Nc2ccc(Nc3ccccc3)cc2)cc1[N+](=O)[O-]	0	21	18	52*	30	20	38
O=C(CSCc1ccc(F)cc1)N1CCN(c2ccccc2)CC1	2	30	9	21	20	-4	nt
Oc1ccc(Cl)cc1C1=NNC(c2ccc(Cl)cc2)C1 (stereo unspecified)	32	33	-24	50*	5	96*	50*
CCOc1ccc(/C=N/n2c(C3CCCCC3)n[nH]c2=S)cc1	37	28	50	74*	24	17	21
CC(C)(C)[C@H]1COC(=O)CC/C=C\C[C@@H](CC(=O)N(CCO)Cc2ccccc2)C(=O)N1	1	-9	5	2	10	nt	nt
COC(=O)c1cc(S(=O)(=O)N2c3ccccc3CC2C)cn1C (stereo unspecified)	-5	12	-5	14	22	-3	nt
Clc1ccc(-c2cn3cccnc3n2)cc1	1	6	-125	53*	50	-9	35
CC(Nc1nc(-c2cccnc2)nc2ccccc12)c1ccc(F)cc1 (stereo unspecified)	26	-7	12	59*	10	9	60*
COc1cn(-c2ccccc2)nc1C(=O)Nc1ccc(C)cc1	30	-51	26	50*	26	-8	39
CCCCn1c(N)c(N(CCC(C)C)C(=O)c2ccc3c(c2)OCO3)c(=O)[nH]c1=O	9	23	-72	62*	10	-1	58*
CCC1(CC)Cc2ccccc2C(=O)N1	-4	3	10	-9	33	1	nt
O=C(N/N=C/c1coc2ccccc2c1=O)c1cc(O)cc(O)c1	3	-2	15	12	20	nt	nt
CCC(C)(C(=O)NC1CCCCC1)N(Cc1ccco1)C(=O)c1ccccn1 (stereo unspecified)	-4	7	nt	9	-3	14	nt
COc1ccc(C2=CC(c3ccc(OC)c(OC)c3)NC(=S)N2)cc1 (stereo unspecified)	7	12	4	4	-9	6	nt
O=C(CCc1ccccc1)NC(=S)Nc1ccccc1Br	29	-9	-30	50*	23	-9	32
Cc1ccc(NC(=S)N2CCCC(c3nc4ccccc4[nH]3)C2)cc1 (stereo unspecified)	13	8	43	-7	20	14	nt
Cc1cc(C)n(C2CC(=O)N(c3ccc(Cl)c(Cl)c3)C2=O)n1 (stereo unspecified)	13	16	8	8	6	6	nt
Cc1ccc(C2=Nc3ccccc3N=C(C(Cl)Cl)C2)cc1	34	-3	35	52*	19	22	49*
CCOC(=O)C1=C(N)Oc2c(oc(CO)cc2=O)C1c1ccccc1 (stereo unspecified)	6	10	nt	2	7	3	nt
COc1ccc(C(=O)NC(=S)Nc2ccc(CN3CCOCC3)cc2)cc1Br	7	31	2	24	32	1	nt
O=C(COc1ccccc1)N/N=C/c1ccc([N+](=O)[O-])o1	31	39	-14	54*	15	20	75*
